The nature of assay [1]: BSK_3C_TissueFactor: BioMAP Diversity Plus: 3C Assay for Tissue Factor Biomarker Activity (AID 2282997). Particulars: BioMAP 3C HUVEC, tissue factor biomarker readout; actives raise or lower the signal. Summed up: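 Endothelial monolayers (human umbilical vein, primary) are dosed, incubated 24 h, and assayed for Tissue Factor by ELISA; DMSO serves as negative control for bidirectional fitting.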

Read-out in assay [2]: Interleukin-8 (IL8), CXCL8 (gene 3576)
The assay can be described thus: BSK_3C_IL8: BioMAP Diversity Plus: 3C Assay for Interleukin-8 (IL8) Biomarker Activity (AID 2283020). Particulars: primary human endothelial cells (HUVEC); actives raise or lower the signal. The method, boiled down:
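Human vascular endothelial cells (umbilical vein) in the 3C system; IL-8 level detected by ELISA at 24 h post-dose, with DMSO as baseline.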

Read-out in assay [3]: Thrombomodulin, THBD (gene 7056)
Description: BSK_3C_Thrombomodulin: BioMAP Diversity Plus: 3C Assay for Thrombomodulin Biomarker Activity (AID 2283029). As to conditions: primary human endothelial cells (HUVEC); actives raise or lower the signal. Summed up: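 Thrombomodulin ELISA, human primary HUVEC, 24 h post-dose; data fitted in both directions relative to DMSO.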

Read-out in assay [4]: Urokinase-type plasminogen activator receptor (uPAR), PLAUR (gene 5329)
Description: BSK_4H_uPAR: BioMAP Diversity Plus: 4H Assay for Urokinase-type plasminogen activator receptor (uPAR) Biomarker Activity (AID 2283030). Particulars: primary human endothelial cells (HUVEC); actives raise or lower the signal. Summed up:
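Endpoint derived via bidirectional curve fitting against DMSO baseline; readout was ELISA detection of uPAR on umbilical vein endothelial cells at 24 h post-treatment, with SRB-stained parallel cultures assessing cytotoxicity.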

Read-out in assay [5]: Monokine induced gamma interferon (MIG), CXCL9 (gene 4283)
The assay can be described thus: BSK_CASM3C_MIG: BioMAP Diversity Plus: CASM3C Assay for Monokine induced gamma interferon (MIG) Biomarker Activity (AID 2283048).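 Further: MIG protein level measured by ELISA.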 As to conditions: primary human coronary artery smooth muscle cells; actives raise or lower the signal.

Read-out in assay [6]: serum amyloid A (SAA), SAA1 (gene 6288)
The assay can be described thus: BSK_CASM3C_SAA: BioMAP Diversity Plus: CASM3C Assay for serum amyloid A (SAA) Biomarker Activity (AID 2283049).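 Further: SAA protein level quantified by ELISA.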 As to conditions: primary human coronary artery smooth muscle cells; actives raise or lower the signal.

Read-out in assay [7]: Thrombomodulin, THBD (gene 7056)
The assay can be described thus: BSK_CASM3C_Thrombomodulin: BioMAP Diversity Plus: CASM3C Assay for Thrombomodulin Biomarker Activity (AID 2283051).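 Further: thrombomodulin protein level measured by ELISA 24 h after dosing.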 As to conditions: primary human coronary artery smooth muscle cells; actives raise or lower the signal.

Read-out in assay [8]: Vascular cell adhesion molecule 1 (VCAM1), VCAM1 (gene 7412)
The assay can be described thus: BSK_CASM3C_VCAM1: BioMAP Diversity Plus: CASM3C Assay for Vascular cell adhesion molecule 1 (VCAM1) Biomarker Activity (AID 2283055).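 Further: VCAM-1 protein level quantified by ELISA on the cells.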 Particulars: primary human coronary artery smooth muscle cells; actives raise or lower the signal.

Read-out in assay [9]: Interleukin-8 (IL8), CXCL8 (gene 3576)
Description: BSK_LPS_IL8: BioMAP Diversity Plus: LPS Assay for Interleukin-8 (IL8) Biomarker Activity (AID 2283078). Particulars: primary human HUVEC with PBMC; actives raise or lower the signal. Summed up:
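In this LPS system, chemical-treated human umbilical vein endothelium/PBMC co-cultures were harvested at 24 h for IL-8 ELISA.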

Read-out in assay [10]: Monocyte Chemoattractant Protein-1 (MCP1), CCL2 (gene 6347)
Description: BSK_hDFCGF_MCP1: BioMAP Diversity Plus: hDFCGF Assay for Monocyte Chemoattractant Protein-1 (MCP1) Biomarker Activity (AID 2284285). Particulars: primary human foreskin fibroblasts. Summed up:
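Human foreskin fibroblasts (hDFCGF system) were exposed to compound and secreted MCP-1 was measured by ELISA after 24 hours. Activity was fitted relative to DMSO. Cytotoxicity was checked by SRB total-protein staining in parallel cultures.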

A short description of assay [11]: ATG_CRE_CIS: Attagene CIS-FACTORIAL HepG2 Assay for human cAMP Responsive Element (CRE) binding protein 3 (AID 2282926). Particulars: HepG2 CRE cis-reporter, Attagene multiplexed mRNA; actives raise or lower the signal. Summed up: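 Transfected HepG2 were treated for 24 hours, then RNA was extracted and reporter cDNA amplified with sequence-specific primers. Labelled fragments were separated by capillary electrophoresis, and the CRE signal was fitted bidirectionally with DMSO as baseline.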

Assay [12] in a line: ATG_DR4_LXR_CIS: Attagene CIS-FACTORIAL HepG2 Assay for human Liver X Receptor (LXR), DR4 submotif (AID 2282929). Particulars: HepG2 Attagene DR4 cis-reporter, mRNA transcription; actives raise or lower the signal. The method, boiled down: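 DR4 cis-reporter in HepG2, 24 h exposure. Detection: RT-PCR, 6-FAM labelling, CE fragment analysis. Endpoint fitted bidirectionally, DMSO = baseline.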

Assay [13] is described as follows: ATG_AP_1_CIS: Attagene CIS-FACTORIAL HepG2 Assay for human Activator Protein 1 (AP-1) (AID 2282931). Particulars: HepG2 Attagene cis-factorial AP-1 reporter mRNA; actives raise or lower the signal. The method, boiled down: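 Cis-regulated reporter units transiently expressed in HepG2 report endogenous transcription-factor activity. Signal: reporter mRNA at 24 h, via RT-PCR and fluorescent capillary electrophoresis. Endpoint derived by bidirectional fitting, DMSO as negative control.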

Assay [14] concerns the target Hepatocyte nuclear factor 3-beta (Homo sapiens) (UniProt Q9Y261). Description: ATG_FoxA2_CIS: Attagene CIS-FACTORIAL HepG2 Assay for human Forkhead box A2 (FOXA2) (AID 2282942). Particulars: HepG2 cis-reporter transcription factor activity, 24 h; actives raise or lower the signal. Summed up:
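Measured: reporter mRNA induction or loss in HepG2 transiently carrying multiple cis-regulated reporter units, 24 h after dosing. Quantified by RT-PCR plus capillary electrophoresis, normalised to DMSO.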

For assay [15], the target named is Heat shock factor protein 1 (Homo sapiens) (UniProt Q00613). Description: ATG_HSE_CIS: Attagene CIS-FACTORIAL HepG2 Assay for human Heat Shock Transcription Factor 1 (HSE) (AID 2282953). As to conditions: HepG2 HSE cis-reporter, Attagene RNA transcription; actives raise or lower the signal. Summed up: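 HepG2 cells transiently transfected with multiple reporter transcription units under cis-regulatory promoter control, measuring endogenous transcription factor activity. After 24 h chemical exposure, reporter mRNA quantified by RT-PCR, fluorescent labelling, HpaI digestion and capillary electrophoresis; bidirectional fit versus DMSO.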
Chain of Heat shock factor protein 1 (Homo sapiens) (Q00613 whole entry, looked up): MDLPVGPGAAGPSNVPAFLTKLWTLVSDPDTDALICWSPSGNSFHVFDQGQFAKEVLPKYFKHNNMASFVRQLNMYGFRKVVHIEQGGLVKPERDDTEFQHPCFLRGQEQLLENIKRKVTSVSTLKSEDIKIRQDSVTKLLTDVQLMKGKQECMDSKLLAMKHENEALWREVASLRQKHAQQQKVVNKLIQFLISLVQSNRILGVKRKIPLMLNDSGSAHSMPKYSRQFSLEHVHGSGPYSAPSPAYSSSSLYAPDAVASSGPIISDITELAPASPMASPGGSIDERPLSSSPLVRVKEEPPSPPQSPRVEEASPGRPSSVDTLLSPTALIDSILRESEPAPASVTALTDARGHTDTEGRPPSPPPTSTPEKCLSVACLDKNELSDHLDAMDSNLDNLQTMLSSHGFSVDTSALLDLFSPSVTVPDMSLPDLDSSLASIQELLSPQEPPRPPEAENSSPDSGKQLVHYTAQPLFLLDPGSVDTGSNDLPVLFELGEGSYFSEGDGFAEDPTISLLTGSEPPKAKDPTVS

The nature of assay [16]: ATG_RORE_CIS: Attagene CIS-FACTORIAL HepG2 Assay for human RAR-related Orphan Receptor Element (RORE) (AID 2282959). Particulars: HepG2 Attagene cis-factorial RORE reporter, mRNA; actives raise or lower the signal. The method, boiled down: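 Transiently transfected HepG2 reporter cells were treated 24 h. Reporter transcripts were detected by RT-PCR and capillary electrophoresis, with bidirectional fitting against DMSO.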

The target of assay [17] is Nuclear respiratory factor 1 (Homo sapiens) (UniProt Q16656). The assay can be described thus: ATG_NRF1_CIS: Attagene CIS-FACTORIAL HepG2 Assay for human Nuclear Respiratory Factor 1 (NRF1) Orphan Gene (AID 2282987). Particulars: HepG2 NRF1 cis-element reporter, Attagene multiplex; actives raise or lower the signal. Summed up:
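Using DMSO as baseline, gain- or loss-of-signal was fitted for reporter mRNA levels in HepG2 cells transiently transfected with cis-regulated reporter units. Samples were taken 24 h after dosing and read by RT-PCR with capillary electrophoresis.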

Assay [18] is described as follows: ATG_NFI_CIS: Attagene CIS-FACTORIAL HepG2 Assay for human Nuclear Factor I (NFI) (AID 2282989). Particulars: HepG2 cis-regulatory reporter, NFI response element transcription; actives raise or lower the signal. Summed up:
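HepG2 cells transiently transfected with cis-element-driven multiplexed reporter transcription units, dosed for 24 h. Reporter mRNA quantified by RT-PCR, fluorescent labelling, HpaI digestion and capillary electrophoresis; bidirectional fit versus DMSO baseline.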

The nature of assay [19]: ATG_NRF2_ARE_CIS: Attagene CIS-FACTORIAL HepG2 Assay for human Nuclear Factor Erythroid 2 Related Factor 2 (NFR2) response to Antioxidant Response Elements (ARE) (AID 2282992). As to conditions: HepG2 Attagene ARE/NRF2 reporter, transcription factor activity; actives raise or lower the signal. The method, boiled down: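 HepG2 cells transiently transfected with multiplexed cis-regulated reporter transcription units measure endogenous transcription factor activity. Reporter mRNA at 24 h is quantified by RT-PCR, fluorescent labelling and capillary electrophoresis, with bidirectional fitting relative to DMSO.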

The target of assay [20] is Cellular tumor antigen p53 (Homo sapiens) (UniProt P04637). The assay can be described thus: ATG_p53_CIS: Attagene CIS-FACTORIAL HepG2 Assay for human p53 Transcription Factor (AID 2282994). As to conditions: HepG2 p53 cis-element reporter, Attagene mRNA; actives raise or lower the signal. The method, boiled down:
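HepG2 cells transiently transfected with multiplexed cis-regulated reporter transcription units read endogenous TF activity. After 24 h compound exposure, reporter mRNA was quantified by RT-PCR, fluorescent labelling, HpaI digestion and capillary electrophoresis; bidirectional fits versus DMSO baseline.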

Where “and” joins values, the source holds several entries; their conditions need not be identical. Equal values may be shown once. More than one record can exist for a structure, and the calls need not agree. Calls of active or inactive are those of the source. How the source made its calls: active means hit-call score of the fitted dose curve at least 0.9, where 1 is the maximum; inactive means score below 0.9.

Results on seven molecules are retold here after PubChem BioAssay (EPA / NIEHS).

One may read the AC50 as the concentration at which the activity in the assay is half-maximal.

Chain of Nuclear respiratory factor 1 (Homo sapiens) (Q16656 whole entry, looked up): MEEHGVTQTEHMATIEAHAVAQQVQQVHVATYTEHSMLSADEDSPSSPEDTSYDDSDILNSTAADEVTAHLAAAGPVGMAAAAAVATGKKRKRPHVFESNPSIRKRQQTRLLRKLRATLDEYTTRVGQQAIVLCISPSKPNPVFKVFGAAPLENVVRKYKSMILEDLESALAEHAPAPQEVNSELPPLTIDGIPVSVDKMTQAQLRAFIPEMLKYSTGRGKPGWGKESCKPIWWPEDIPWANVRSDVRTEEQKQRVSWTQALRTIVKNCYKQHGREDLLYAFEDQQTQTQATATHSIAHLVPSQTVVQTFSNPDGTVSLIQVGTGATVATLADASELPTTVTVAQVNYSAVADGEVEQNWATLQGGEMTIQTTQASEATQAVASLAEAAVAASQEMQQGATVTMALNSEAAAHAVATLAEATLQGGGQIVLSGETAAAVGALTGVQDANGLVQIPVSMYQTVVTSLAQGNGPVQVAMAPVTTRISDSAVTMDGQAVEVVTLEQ
Chain of Hepatocyte nuclear factor 3-beta (Homo sapiens) (Q9Y261 whole entry, looked up): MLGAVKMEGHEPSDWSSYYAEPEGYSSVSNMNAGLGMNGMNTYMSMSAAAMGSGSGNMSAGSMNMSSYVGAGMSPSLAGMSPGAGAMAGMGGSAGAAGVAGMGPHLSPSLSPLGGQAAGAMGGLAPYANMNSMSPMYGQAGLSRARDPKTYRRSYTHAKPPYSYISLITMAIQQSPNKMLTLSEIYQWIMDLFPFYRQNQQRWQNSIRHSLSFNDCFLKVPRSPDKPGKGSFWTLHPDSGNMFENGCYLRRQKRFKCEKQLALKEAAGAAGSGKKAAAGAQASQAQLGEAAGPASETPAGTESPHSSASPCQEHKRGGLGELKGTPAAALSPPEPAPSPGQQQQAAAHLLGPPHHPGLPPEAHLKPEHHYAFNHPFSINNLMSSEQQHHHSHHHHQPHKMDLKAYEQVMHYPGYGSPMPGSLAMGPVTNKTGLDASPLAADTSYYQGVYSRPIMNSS
Chain of Cellular tumor antigen p53 (Homo sapiens) (P04637 whole entry, looked up): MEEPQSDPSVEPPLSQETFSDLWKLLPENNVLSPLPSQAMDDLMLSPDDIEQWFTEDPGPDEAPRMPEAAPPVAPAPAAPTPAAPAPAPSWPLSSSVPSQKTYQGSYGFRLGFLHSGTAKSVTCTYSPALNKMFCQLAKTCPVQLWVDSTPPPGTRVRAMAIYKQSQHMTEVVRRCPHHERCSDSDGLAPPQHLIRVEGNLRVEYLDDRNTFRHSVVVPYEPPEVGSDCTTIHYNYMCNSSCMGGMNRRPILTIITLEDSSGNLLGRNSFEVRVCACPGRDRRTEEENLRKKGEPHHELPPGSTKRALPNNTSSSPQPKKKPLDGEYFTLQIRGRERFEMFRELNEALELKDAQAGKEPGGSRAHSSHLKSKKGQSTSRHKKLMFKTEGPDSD

As to `OC(C(F)(F)F)(C(F)(F)F)C(O)(C(F)(F)F)C(F)(F)F`, the AC50 in [1] is 23.7 µM (active) and 22.6 µM (active); in [2] it was 39.9 µM (active) and 45.7 µM (active); in assay [3], 48 µM (active); in assay [4], 12.7 µM (active) and 15.4 µM (active); in [5], 39.8 µM (active) and 30 µM (active); in [7] it was 30 µM (active). The AC50 in assay [8] is 30 µM (active); in [10], 7.94 µM (active). In addition, the result in assay [3], in assay [6], in [7], in assay [9] and in assay [10] was inactive.

Consider `O=C(O)/C=C/C(=O)O`, for which the outcome in assay [11], in [12], in [13], in assay [14], in [15] and in assay [16] was inactive. For the same molecule, the molecule was called inactive in assay [17], in assay [18], in assay [19] and in [20].

As to `CC(C)CC(=O)CC(C)C`, the molecule was classed as inactive in assay [11], in assay [12], in assay [13], in assay [14], in assay [15] and in assay [16]. Besides, the molecule was classed as inactive in assay [17], in assay [18], in assay [19] and in [20].

With `COc1ccccc1Oc1c(NS(=O)(=O)c2ccc(C(C)(C)C)cc2)nc(-c2ncccn2)nc1OCCO`, the result in assay [1], in assay [2], in assay [3], in assay [4], in assay [5] and in assay [6] was inactive. Also, the result in [7], in assay [8] and in assay [10] was inactive. Besides, the AC50 in assay [6] was 3.97 µM (active); in assay [7], 7.25 µM (active); in [8] it was 10 µM (active); in assay [9], 20 µM (active) and 9.01 µM (active).

Consider `CCCCCCOC(=O)CCCCCCCC(=O)OCCCCCC`, for which the call in assay [11], in assay [12], in assay [13], in [14], in [15] and in assay [17] was inactive. Moreover, the molecule was called inactive in assay [18] and in [19].

Regarding `Oc1ccc(Oc2ccccc2)cc1`, the molecule was called inactive in assay [11], in assay [13], in assay [14], in assay [15], in assay [16] and in assay [17]. Moreover, the call in assay [18], in assay [19] and in assay [20] was inactive.

`CCCC[N+]1(C)CCCC1`: the outcome in assay [11], in assay [12], in assay [13], in assay [14], in assay [15] and in [16] was inactive. Further, the result in assay [17], in assay [18], in assay [19] and in assay [20] was inactive.
